According to PubChem BioAssay (NCI):
The panel holds about 83,000 compounds, 20% with a hit somewhere; the sample as a whole holds those more often.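 Cell lines were cultured in 96-well plates, exposed to a single compound concentration, and assessed for percent growth 48 hours later.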 Activity calls are given as the source filed them. Rule for the calls: active = growth percent below 10; inactive = the rest.

What was measured:
Assay in all cases: NCI-60 one-dose screen, 48 h (100 = growth as untreated, 0 = no growth, -100 = all killed)
NCI-H23 lung = test system: NCI-H23 lung
NCI-H226 lung = test system: NCI-H226 lung
NCI-H322M lung = test system: NCI-H322M lung
HOP-62 NSCLC = test system: HOP-62 NSCLC
NCI-H460 lung = test system: NCI-H460 lung
HOP-92 NSCLC = test system: HOP-92 NSCLC
NCI-H522 lung = test system: NCI-H522 lung
A549/ATCC NSCLC = test system: A549/ATCC NSCLC
786-0 renal = test system: 786-0 renal
COLO 205 colon = test system: COLO 205 colon
DU-145 prostate = test system: DU-145 prostate
K-562 leukemia = test system: K-562 leukemia
MALME-3M melanoma = test system: MALME-3M melanoma
MDA-MB-231 breast = test system: MDA-MB-231 breast
RXF 393 renal = test system: RXF 393 renal
SF-268 CNS = test system: SF-268 CNS
SF-295 CNS = test system: SF-295 CNS
SF-539 CNS = test system: SF-539 CNS
UACC-257 melanoma = test system: UACC-257 melanoma
M14 melanoma = test system: M14 melanoma

Measured: growth

COc1cccc2c1C(=O)c1c(O)c3c(c(O)c1C2=O)C[C@@](O)(C(=O)CO)C[C@@H]3OC1CC(N)C(O)C(C)O1 (stereo partly specified)
active: NCI-H226 lung; 10 µM -18.3% | HOP-62 NSCLC; 10 µM 6.93% | NCI-H460 lung; 1 µM -31.1% | NCI-H460 lung; 2.5 µM 9.19% | NCI-H460 lung; 10 µM 0.571% | HOP-92 NSCLC; 10 µM -22.8% | NCI-H522 lung; 1 µM -10.4% | NCI-H522 lung; 10 µM -38% | A549/ATCC NSCLC; 10 µM -30.5% | 786-0 renal; 1 µM -14.3% | 786-0 renal; 10 µM 4.5% | COLO 205 colon; 10 µM -47.4% | DU-145 prostate; 2.5 µM -33.2% | K-562 leukemia; 10 µM 2.13% | MALME-3M melanoma; 1 µM -17.2% | MALME-3M melanoma; 10 µM -80.1% | MDA-MB-231 breast; 10 µM 3.79% | RXF 393 renal; 10 µM -28.5% | SF-268 CNS; 10 µM -4.32% | SF-295 CNS; 1 µM 2.06% | SF-295 CNS; 2.5 µM -1.94% | SF-295 CNS; 10 µM -27.6% | SF-539 CNS; 10 µM -50.3% | UACC-257 melanoma; 10 µM 3.46%
inactive: NCI-H23 lung; 0.0025 µM 90% | NCI-H23 lung; 1 µM 28.2% | NCI-H23 lung; 2.5 µM 33.1% | NCI-H23 lung; 10 µM 33.3% | NCI-H226 lung; 0.0025 µM 84% | NCI-H226 lung; 2.5 µM 23.1% | NCI-H322M lung; 0.0025 µM 86.8% | NCI-H322M lung; 1 µM 63.4% | NCI-H322M lung; 2.5 µM 101% | NCI-H322M lung; 10 µM 13.9% | HOP-62 NSCLC; 0.0025 µM 88.3% | HOP-62 NSCLC; 2.5 µM 31.5% | NCI-H460 lung; 0.0025 µM 73.4% | HOP-92 NSCLC; 0.0025 µM 85.2% | HOP-92 NSCLC; 2.5 µM 51% | NCI-H522 lung; 0.0025 µM 78.3% | A549/ATCC NSCLC; 0.0025 µM 73% | A549/ATCC NSCLC; 1 µM 33.7% | A549/ATCC NSCLC; 2.5 µM 36.5% | 786-0 renal; 0.0025 µM 84.4% | 786-0 renal; 2.5 µM 26.8% | COLO 205 colon; 0.0025 µM 85.8% | COLO 205 colon; 1 µM 53.8% | COLO 205 colon; 2.5 µM 56.7% | DU-145 prostate; 10 µM 13.2% | K-562 leukemia; 0.0025 µM 107% | K-562 leukemia; 1 µM 32.8% | K-562 leukemia; 2.5 µM 28.1% | MALME-3M melanoma; 0.0025 µM 79.3% | MALME-3M melanoma; 2.5 µM 30% | MDA-MB-231 breast; 0.0025 µM 124% | MDA-MB-231 breast; 1 µM 71% | MDA-MB-231 breast; 2.5 µM 82.1% | RXF 393 renal; 0.0025 µM 107% | SF-268 CNS; 0.0025 µM 97% | SF-268 CNS; 1 µM 41% | SF-268 CNS; 2.5 µM 16.7% | SF-295 CNS; 0.0025 µM 95.8% | SF-539 CNS; 0.0025 µM 97.1% | SF-539 CNS; 1 µM 36.5% | SF-539 CNS; 2.5 µM 32.3% | UACC-257 melanoma; 0.0025 µM 90% | UACC-257 melanoma; 1 µM 28.3% | UACC-257 melanoma; 2.5 µM 42.8% | M14 melanoma; 0.0025 µM 90.9% | M14 melanoma; 1 µM 16.6% | M14 melanoma; 2.5 µM 50.9%

O=C(/C=C/c1ccccn1)c1ccccc1
active: NCI-H522 lung; 10 µM unless noted -75.6%
inactive: NCI-H23 lung; 10 µM 83.8% | NCI-H226 lung; 10 µM 86.1% | NCI-H322M lung; 10 µM 88.8% | HOP-62 NSCLC; 10 µM 93.8% | NCI-H460 lung; 10 µM 26.5% | HOP-92 NSCLC; 10 µM 78.3% | A549/ATCC NSCLC; 10 µM 76.3% | 786-0 renal; 10 µM 15.6% | COLO 205 colon; 10 µM 32% | DU-145 prostate; 10 µM unless noted 60.5% | K-562 leukemia; 10 µM 14% | MALME-3M melanoma; 10 µM 91% | MDA-MB-231 breast; 10 µM 90.2% | RXF 393 renal; 10 µM unless noted 90.6% | SF-268 CNS; 10 µM 85.4% | SF-295 CNS; 10 µM 87.5% | SF-539 CNS; 10 µM 68.5% | UACC-257 melanoma; 10 µM 72.9% | M14 melanoma; 10 µM 42.1%
